# Laboratory results as given in PubChem BioAssay AID463173 (ICCB-Longwood Screening Facility, Harvard Medical School, 2010).
# Out of some 52,000 compounds screened, about 4,300 (8.3%) were called active. Cut-off read from the data, not from the text of the source: active = survival mostly below about 52% (no sharp cut-off); inactive = mostly above about 56%. For the sample, actives were picked, then their nearest neighbours and some compounds at random.
# System: DeltatarO mutant
# Assay: growth inhibition of S. aureus wild type versus tarO mutant, primary screen, teichoic acid synthesis inhibitors, RN4220, OD600 (AID 463173)
# Settings: OD600, 18 h, active compounds read low, screened at 18.75 µg/mL (by protocol)
row,SMILES,survival
1,CCCS(=O)(=O)N1CCCC(C(=O)NCCOC)C1 (centres undefined),55% (inactive)
2,COc1ccc(NC(=O)c2cnn(-c3ccc(C)cc3)c2-n2cccc2)cc1Cl,69% (inactive)
3,Cc1ccc(-n2nc(C(=O)Nc3cccc(C#N)c3)c3c4ccccc4n(C)c3c2=O)cc1,129% (inactive)
4,Cc1cccc2c1-c1sc(C(=O)NCc3ccccc3Cl)cc1CO2,55% (inactive)
5,COc1ccc(OCC(=O)NCC(c2ccc(OC)cc2)N2CCCCC2)cc1 (centres undefined),79% (inactive)
6,CCc1cccc(C)c1NS(=O)(=O)c1ccc2c(c1)CC(C)N2C(=O)C1CC1 (centres undefined),88% (inactive)
7,Cc1cccc(NC(=O)C2CCCN2S(=O)(=O)c2ccc3nc(-c4ccccc4)[nH]c3c2)c1 (centres undefined),37% (active)
8,CCOC(=O)Cn1cnc2onc(-c3ccc(F)cc3)c2c1=O,141% (inactive)
9,COc1ccccc1N1CCN(C(=O)CCS(=O)(=O)c2cc(Br)cc3c2N(C(=O)C2CC2)CC3)CC1,83% (inactive)
10,CCCCCCC1CC=C(C(=O)O)CC1 (centres undefined),76% (inactive)
11,Cc1ccc(NC(=O)CSc2nncn2C)c(C)c1,75% (inactive)
12,COc1ccc(Oc2ncnc3c2oc2ccccc23)cc1,55% (inactive)
13,COc1ccc(CNC(=O)C(C)n2ccc3cc(S(=O)(=O)N4CCCC4)ccc32)cc1OC (centres undefined),85% (inactive)
14,CC(=O)c1cc2c(cc1N/C(=N/S(=O)(=O)c1ccc(C)cc1)c1ccc(Cl)cc1)OCO2,37% (active)
15,Cc1nn(C)cc1CN(C)C(=O)c1cc(-c2ccccc2)nc2ccc(Br)cc12,67% (inactive)
16,CCOC(=O)c1ccc(N2C(=O)c3n[nH]c(-c4ccco4)c3C2c2cccc(OC)c2)cc1 (centres undefined),91% (inactive)
17,COc1cccc(Cn2nnc3c(=O)[nH]c(C4CCCN(C(=O)c5ccccc5Cl)C4)nc32)c1 (centres undefined),80% (inactive)
18,COc1ccc(-c2nc3cc(C(C)C)ccc3o2)cc1NC(=O)COc1ccc(C)cc1C,37% (active)
19,CCOC(=O)C1=C(CN2CCCCC2)NC(=O)NC1c1ccc(OC)cc1 (centres undefined),84% (inactive)
20,COC(=O)c1cc2oc3ccccc3c2n1Cc1c(F)cccc1Cl,118% (inactive)
21,CSc1ncc(C(=O)Nc2ccccc2C(F)(F)F)c(-c2ccccc2)n1,117% (inactive)
22,CCN(c1ccccc1)S(=O)(=O)c1nnc(NC(=O)c2ccco2)s1,39% (active)
23,Nc1c(C(=O)Nc2ccc(C(=O)O)cc2)sc2nc3c(cc12)CCCC3,42% (active)
24,CCc1ccccc1NC(=O)C1CCCN(S(=O)(=O)c2ccc3[nH]c(=O)ccc3c2)C1 (centres undefined),88% (inactive)

row,SMILES,survival
1,CC(=O)Nc1ccc(OC(=O)c2ccco2)cc1,71% (inactive)
2,CC(C)CCNC(=O)Cn1c(-c2cccs2)cc2cc(F)ccc21,94% (inactive)
3,CCOC(=O)c1ccc2c(c1)N(Cc1ccc(F)cc1Cl)C(=O)c1ccccc1S2(=O)=O,90% (inactive)
4,COc1ccc(OC)c(S(=O)(=O)N2CCC(C(=O)NCCC3=CCCCC3)CC2)c1,92% (inactive)
5,Cc1ccc(S(=O)(=O)Nc2nc3n(n2)C(c2ccc(Cl)cc2)C=C(c2ccccc2)N3)cc1 (centres undefined),2% (active)
6,O=S(=O)(c1ccc(OC(F)(F)F)cc1)N1CCC(c2nc3ccccc3s2)CC1,65% (inactive)
7,COc1ccc(N(CC(=O)NCCc2ccc(C)cc2)S(=O)(=O)c2c(C)nn(C)c2C)cc1,71% (inactive)
8,CC(=O)N1CCC(N(Cc2ccc(C)o2)C(=O)Nc2cccc(C(F)(F)F)c2)CC1,91% (inactive)
9,CCc1ccc(-n2nc(C)c3c(C(=O)Nc4ccc(Cl)cc4)cc(C)nc32)cc1,66% (inactive)
10,CC(C)(C)OC(=O)N1CCC(c2c(C(=O)Nc3cccc(C(F)(F)F)c3)cnn2-c2ccc(F)cc2F)CC1,61% (inactive)
11,CCc1ccccc1N1CC(c2nc3ccccc3n2CCOc2ccc(Cl)c(C)c2)CC1=O (centres undefined),3% (active)
12,COc1cccc(N2CC(NC(=O)c3ccc4c(c3)OCO4)CC2=O)c1 (centres undefined),92% (inactive)
13,COc1cccc(-c2ccc3c(N)c(C(=O)NCc4ccc(Cl)cc4)sc3n2)c1,41% (active)
14,COc1ccc(CNC(=O)c2ccc(CN3C(=O)C(C)=C(c4ccc(C)cc4)S3(=O)=O)cc2)cc1,89% (inactive)
15,COc1ccc(CC(=O)N2CC(=O)Nc3ccc(F)cc3C2c2ccccc2)cc1 (centres undefined),79% (inactive)
16,O=C(Nc1nc2n(n1)C(c1ccc(F)cc1)C=C(c1ccc(Cl)cc1)N2)c1ccc([N+](=O)[O-])cc1 (centres undefined),64% (inactive)
17,CCOc1ccc(NC(=O)CSc2ncc3c(n2)-c2ccccc2N(Cc2ccccc2C)S3(=O)=O)cc1,91% (inactive)
18,Cc1ccc(-n2ncc3c(NCCc4ccccc4)ncnc32)cc1,87% (inactive)
19,COc1ccc(OC)c(-c2cc(C(=O)NCCc3ccccc3)c3c(-c4ccc(C)cc4)[nH]nc3n2)c1,67% (inactive)
20,COc1ccc(C(=O)N2CC(=O)Nc3ccc(C)cc3C2c2ccccc2)cc1OC (centres undefined),61% (inactive)
21,CCc1ccccc1Nc1ncnc2c1nc1n2CCCC1,94% (inactive)
22,COC(=O)C1=CN(C2CC2)C=C(C(=O)OC)C1c1ccsc1,60% (active)
23,COc1cc(NC(=O)c2cccc3c2C(=O)N(C2CCCCC2)C3)cc(OC)c1,90% (inactive)
24,CCOc1ccc(-c2nonc2NC(=O)c2oc3c(C)c(C)ccc3c2C)cc1OCC,34% (active)

row,SMILES,survival
1,CCc1ccc(-c2cc(C)no2)cc1S(=O)(=O)N1CCN(c2cccc(Cl)c2)CC1,89% (inactive)
2,CCc1c(C)nc2nncn2c1NCc1ccccc1,85% (inactive)
3,O=C(CSc1nc2c([nH]c3ccccc32)c(=O)n1-c1ccc(F)cc1)Nc1ccc2c(c1)OCO2,58% (inactive)
4,CCCC(=O)C1=C(c2cccc(OC)c2)N(C(=O)CCC)n2c(C)nnc2S1,85% (inactive)
5,NCCS(=O)(=O)N1CCCC1,88% (inactive)
6,COc1ccc(-c2cn3c(n2)sc2cc(C(=O)NCC(C)c4ccccc4)ccc23)cc1 (centres undefined),65% (inactive)
7,CC(=O)N1CCCC1c1nc2ccccc2n1Cc1ccccc1F (centres undefined),61% (inactive)
8,CCCCN(Cc1ccco1)C(=O)c1cc2c(s1)-c1c(C)cccc1OC2,-2% (active)
9,CCN1C(=O)C(O)(c2c[nH]c3ccccc23)c2cc(Br)ccc21 (centres undefined),55% (active)
10,COCCCNC(=O)c1ccc2c(c1)nc(C)n2-c1cccc(C)c1,69% (inactive)
11,CCCCC12CN3CC(C)(CN(C1)C3c1cc(Br)ccc1O)C2=O (centres undefined),72% (inactive)
12,COc1ccc(C(=O)Nc2cccc(C(=O)OCc3cc(=O)n4nc(C5CC5)sc4n3)c2)cc1,115% (inactive)
13,CCOc1ccc(NC(=O)COc2ccc(S(=O)(=O)NC3CCCCC3)cc2)cc1,62% (inactive)
14,CCOC(=O)c1cc(-c2ccc(C)cc2)n(CCC(=O)Nc2ccc(OC)c(OC)c2)c1C,52% (active)
15,O=C(NCCc1ccccc1)c1ccc2c(c1)N(Cc1ccc(F)cc1)C(=O)c1ccccc1S2,99% (inactive)
16,Cc1cc(Nc2ccc(F)cc2)nc(-n2nc(C)cc2C)n1,70% (inactive)
17,Cc1ccc(C)c(NC(=O)Cn2c(SCC(=O)NCc3ccccc3)nc3ccccc32)c1,101% (inactive)
18,CC(=O)c1cccc(NC(=O)C2CCN(c3ncnc4c3nc3n4CCCCC3)CC2)c1,84% (inactive)
19,COC(=O)c1c(Oc2ccc(OC)cc2)nnc(-c2ccccc2)c1-c1ccccc1,101% (inactive)
20,CC1=C(C(N)=O)C(c2cccc(C)c2)n2nc(-c3cccc(C)c3)nc2N1 (centres undefined),66% (inactive)
21,Cn1c(=O)c2c(nc(SCC(=O)Nc3ccccc3F)n2Cc2ccccc2F)n(C)c1=O,65% (inactive)
22,COc1ccc2c(c1)cc1c(=O)n(CC(=O)NC(C)C)nc(C)n12,78% (inactive)
23,COc1ccc(S(=O)(=O)n2nc(-c3ccco3)nc2NCc2ccc(OC)c(OC)c2)cc1,55% (inactive)
24,COc1ccccc1C(=O)Nc1ccc(C(=O)OCc2cc(=O)n3c4c(sc3n2)CCCC4)cc1,37% (active)

row,SMILES,survival
1,Cc1cccc(Cc2c(C)nc3nc(SCc4cccc(F)c4)nn3c2C)c1,78% (inactive)
2,Cc1ccccc1C(=O)N1CCC(c2nc3ccccc3s2)CC1,75% (inactive)
3,CC1CCN(S(=O)(=O)c2cc(C(=O)NCc3ccc(N(C)C)cc3)n(C)c2)CC1,93% (inactive)
4,CCOc1ccc(NC(=O)C(C)Sc2nnc3cc(C)c4ccccc4n23)cc1 (centres undefined),73% (inactive)
5,Cc1ccc(C(C(=O)NCc2ccccc2)N(C(=O)C2COc3ccccc3O2)c2cccc(O)c2)o1 (centres undefined),45% (active)
6,CC(NC(=O)c1ccc(Cn2c(=O)c3cccn3c3cccnc32)cc1)c1ccccc1 (centres undefined),101% (inactive)
7,CCOC(=O)c1c(S(=O)(=O)N2CCC(C(=O)Nc3ccc(OCC)cc3)CC2)c(C)n(C)c1C,99% (inactive)
8,OC1(C#Cc2ccccc2)CCCCC1,104% (inactive)
9,CCSc1nc(-c2ccc(Cl)cc2)nc2c1Cc1c(CO)cnc(C)c1O2,39% (active)
10,O=C(Nc1cc(-c2nc3cc(Cl)ccc3o2)ccc1Cl)c1ccco1,41% (active)
11,CCOc1ccc(CNC(=O)C2CCN(C(=O)N3CC(CC)Oc4ccc(C)cc43)CC2)cc1OC (centres undefined),77% (inactive)
12,CC(C)(C)OC(=O)N1CCC(c2c(C(=O)NCCN3CCC(Cc4ccccc4)CC3)cnn2-c2ccc(F)cc2)CC1,47% (active)
13,CCOc1c(Cl)cc(CNc2ccc3[nH]c(=O)[nH]c3c2)cc1OC,95% (inactive)
14,COc1ccc(Cl)cc1NC(=O)c1c(NCc2ccc(C)o2)sc2c1CCCC2,74% (inactive)
15,COc1ccc(Br)cc1CNC(=O)c1cc(=O)[nH]c2ccc(S(=O)(=O)N3CCCCC3)cc12,84% (inactive)
16,Cc1ccc(Cl)cc1N1CCN(C(=O)CCCCCn2c(=O)[nH]c3ccccc3c2=O)CC1,78% (inactive)
17,CC(C)CCNC(=O)Nc1ccc2c(c1)N(Cc1ccccc1)C(=O)c1ccccc1S2,79% (inactive)
18,CCc1ccc(NC(=O)N2CCOc3ccc(Cl)cc32)cc1,65% (inactive)
19,CN1CCN(C(CNC(=O)c2ccccc2)c2ccc3c(c2)OCO3)CC1 (centres undefined),76% (inactive)
20,COc1ccc2sc(N(Cc3cccnc3)C(=O)c3ccco3)nc2c1,-2% (active)
21,CCOC(=O)c1cnc2ccc(C(=O)OC)cc2c1Nc1ccc(N2CCOCC2)cc1,144% (inactive)
22,COC(=O)c1ccc(-c2ccc(/C=N/NC(=O)CC3(C)OCCCO3)o2)cc1,96% (inactive)
